# According to PubChem BioAssay (EPA / NIEHS):
# Records with an inconclusive call do not appear. Activity calls are given as the source filed them. The calls were made as follows: active = hit-call score of the fitted dose curve at least 0.9, where 1 is the maximum; inconclusive = response in the unintended direction; inactive = score below 0.9.
# Key:
# [1] = target: Estrogen receptor beta (Homo sapiens) (UniProt Q92731); test: OT_ER_ERbERb_0480: Odyssey Thera (OT) 8-hour HEK293T Protein-Complementation Assay for Estrogen Receptor-beta/-beta Homodimer (AID 2283357);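 also: active means signal gain over DMSO baseline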
# How it was run: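 Fluorescence intensity, nuclear for agonists and nuclear plus cytoplasmic for antagonists, was quantified by laser scanning cytometry versus vehicle after 8 h treatment. The cells were HEK293T stably carrying ER beta LBD fragment-complementation partners.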
# [2] = target: Estrogen receptor (Homo sapiens) (UniProt P03372); test: OT_ER_ERaERa_0480: Odyssey Thera (OT) 8-hour HEK293T Protein-Complementation Assay for Estrogen Receptor-alpha/-alpha Homodimer (AID 2283351);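 also: rise in fluorescence from reassembled reporter fragments on ERα LBD homodimer in nucleus or whole cell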
# How it was run: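 HEK293T, stable ERα LBD (aa 310-547) PCA homodimer; 8 h compound exposure; fluorescence intensity, laser scanning cytometer; positive fitting direction, DMSO baseline.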
# [3] = target: PGR (gene 5241) (UniProt P06401); test: NVS_NR_hPR: NovaScreen (NVS) Nuclear Receptor Binding Assay for human Progestron Receptor (PR) (AID 2283360);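 also: active means loss of bound radioligand signal versus DMSO baseline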
# How it was run: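 Radioligand competition binding on receptor extracted from T47D cells, read by scintillation counting 18 h after dosing. Loss of signal versus DMSO; primary screen in duplicate at 25 uM, actives followed in concentration series.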
# [4] = target: Androgen Receptor/SRC-1 Co-activator, AR (gene 367) (UniProt P10275); test: OT_AR_ARSRC1_0960: Odyssey Thera (OT) 16-hour HEK293T Protein-Complementation Assay for Androgen Receptor/SRC-1 Co-activator (AID 2283353);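 also: actives raise the signal above DMSO so potency reflects increased AR and SRC-1 complex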
# How it was run: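 Split-Venus PCA, AR/SRC-1 fusions, stable HEK293T; 16 h compound exposure; imaged at 488 and 635 nm; N/C ratio (488 nm channel), min 400 cells/image; positive-direction fit, DMSO baseline.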
# [5] = target: Androgen Receptor/SRC-1 Co-activator, AR (gene 367) (UniProt P10275); test: OT_AR_ARSRC1_0480: Odyssey Thera (OT) 8-hour HEK293T Protein-Complementation Assay for Androgen Receptor/SRC-1 Co-activator (AID 2283354);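 also: hits raise the complementation signal above DMSO so AC50 marks enhancers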
# How it was run: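 HEK293T cells stably expressing AR and SRC-1 fused to Venus YFP fragments, imaged 8 h after dosing. Complementation fluorescence scored as nuclear/cytoplasmic ratio at 488 nm in at least 400 cells per image; gain fitted versus DMSO.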
# [6] = target: T1, Estrogen receptor (Homo sapiens) + Estrogen receptor beta (Homo sapiens) (UniProt P03372+Q92731); test: OT_ER_ERaERb_0480: Odyssey Thera (OT) 8-hour HEK293T Protein-Complementation Assay for Estrogen Receptor-alpha/-beta Heterodimer (AID 2283352)
# How it was run: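 Compound added to HEK293T cells carrying split-reporter-tagged ER-alpha and ER-beta LBDs, incubated 8 hours, then imaged by laser scanning cytometer. Signal rise in nucleus, or nucleus and cytoplasm, over vehicle was fitted in the positive direction.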
# [7] = target: T1, Estrogen receptor (Homo sapiens) + Estrogen receptor beta (Homo sapiens); test: OT_ER_ERaERb_1440: Odyssey Thera (OT) 24-hour HEK293T Protein-Complementation Assay for Estrogen Receptor-alpha/-beta Homodimer (AID 2283356);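 also: heteromer of ER alpha and ER beta binding domains; hits raise reporter fluorescence and both agonists and antagonists give an increase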
# How it was run: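 Stable HEK293T PCA line, ERα LBD 310-547 + ERβ LBD 263-489 fused to reporter fragments; 24 h treatment; fluorescence read by laser scanning cytometry; positive fitting direction relative to DMSO.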
# [8] = target: Retinoic acid receptor alpha (Homo sapiens) (UniProt P10276); test: NVS_NR_hRAR_Antagonist: NovaScreen (NVS) Nuclear Receptor Binding Assay for human Retinoic Acid Alpha Receptor Antagonism (RAR) (AID 2283358)
# How it was run: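 Cell-free TR-FRET binding assay with extracted human RARalpha in antagonist mode, read 2 h after dosing. Loss of signal was fitted relative to DMSO; the primary screen used 25 uM in duplicate, with concentration series on follow-up.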
# PGR (gene 5241), sequence (P06401 whole entry, looked up): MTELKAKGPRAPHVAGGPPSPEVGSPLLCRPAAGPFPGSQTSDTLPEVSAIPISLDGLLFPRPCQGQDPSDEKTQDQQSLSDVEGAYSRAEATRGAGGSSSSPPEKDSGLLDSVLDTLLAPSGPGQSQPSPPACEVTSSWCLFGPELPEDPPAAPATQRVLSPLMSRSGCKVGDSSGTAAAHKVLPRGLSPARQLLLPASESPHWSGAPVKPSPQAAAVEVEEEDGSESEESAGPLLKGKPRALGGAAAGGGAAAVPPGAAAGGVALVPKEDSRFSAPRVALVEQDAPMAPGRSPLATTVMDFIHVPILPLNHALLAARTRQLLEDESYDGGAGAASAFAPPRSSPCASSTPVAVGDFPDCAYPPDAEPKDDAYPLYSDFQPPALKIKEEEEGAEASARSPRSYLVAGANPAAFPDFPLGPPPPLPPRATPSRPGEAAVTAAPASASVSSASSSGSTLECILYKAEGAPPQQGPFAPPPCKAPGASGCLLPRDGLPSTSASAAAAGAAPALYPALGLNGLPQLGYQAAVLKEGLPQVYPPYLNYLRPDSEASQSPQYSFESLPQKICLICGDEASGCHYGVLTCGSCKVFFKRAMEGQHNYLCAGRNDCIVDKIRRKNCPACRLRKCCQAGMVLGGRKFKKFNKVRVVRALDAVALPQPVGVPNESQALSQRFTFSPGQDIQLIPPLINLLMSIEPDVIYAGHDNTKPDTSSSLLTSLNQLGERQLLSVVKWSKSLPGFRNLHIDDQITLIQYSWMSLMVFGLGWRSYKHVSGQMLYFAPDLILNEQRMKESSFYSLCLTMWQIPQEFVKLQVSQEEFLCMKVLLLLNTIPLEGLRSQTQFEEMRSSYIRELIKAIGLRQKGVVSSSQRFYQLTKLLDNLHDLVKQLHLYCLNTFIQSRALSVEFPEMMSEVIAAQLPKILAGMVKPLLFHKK
# Estrogen receptor beta (Homo sapiens), sequence (Q92731 whole entry, looked up, the tested form may be a part): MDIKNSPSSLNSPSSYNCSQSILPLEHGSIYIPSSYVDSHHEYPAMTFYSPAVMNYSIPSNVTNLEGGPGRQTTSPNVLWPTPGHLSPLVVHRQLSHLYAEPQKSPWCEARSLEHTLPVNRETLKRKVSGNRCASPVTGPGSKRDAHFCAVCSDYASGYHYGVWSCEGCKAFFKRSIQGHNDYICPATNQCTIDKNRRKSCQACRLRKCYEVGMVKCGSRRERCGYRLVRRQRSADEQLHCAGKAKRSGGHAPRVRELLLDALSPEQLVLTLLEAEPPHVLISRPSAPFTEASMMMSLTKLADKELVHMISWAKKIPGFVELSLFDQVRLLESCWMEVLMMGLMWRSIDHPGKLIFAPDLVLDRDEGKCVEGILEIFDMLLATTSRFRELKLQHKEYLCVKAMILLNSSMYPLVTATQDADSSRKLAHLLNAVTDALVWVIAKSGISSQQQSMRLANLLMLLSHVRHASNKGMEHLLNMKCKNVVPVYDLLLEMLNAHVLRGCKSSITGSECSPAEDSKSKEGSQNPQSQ
# Estrogen receptor (Homo sapiens), sequence (P03372 whole entry, looked up, the tested form may be a part): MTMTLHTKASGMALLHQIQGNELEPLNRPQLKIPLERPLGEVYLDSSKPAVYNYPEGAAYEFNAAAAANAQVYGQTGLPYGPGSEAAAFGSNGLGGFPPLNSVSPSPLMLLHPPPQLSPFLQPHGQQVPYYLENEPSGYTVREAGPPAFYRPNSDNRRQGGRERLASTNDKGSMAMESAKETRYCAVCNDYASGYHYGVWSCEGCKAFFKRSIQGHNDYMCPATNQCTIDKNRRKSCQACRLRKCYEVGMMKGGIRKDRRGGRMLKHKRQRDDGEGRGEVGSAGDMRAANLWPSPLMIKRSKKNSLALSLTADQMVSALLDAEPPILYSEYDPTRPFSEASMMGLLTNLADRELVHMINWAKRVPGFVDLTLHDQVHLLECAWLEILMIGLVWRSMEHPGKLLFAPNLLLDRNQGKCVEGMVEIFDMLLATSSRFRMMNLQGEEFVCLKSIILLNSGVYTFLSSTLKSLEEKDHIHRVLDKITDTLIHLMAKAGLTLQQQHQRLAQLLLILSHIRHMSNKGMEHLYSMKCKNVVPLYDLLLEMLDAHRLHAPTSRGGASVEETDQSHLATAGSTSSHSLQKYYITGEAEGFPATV
# T1 sequence (P03372 whole entry, looked up): as the sequence (P03372 whole entry, looked up, the tested form may be a part) above
# T1 sequence (Q92731 whole entry, looked up): as the sequence (Q92731 whole entry, looked up, the tested form may be a part) above
# Androgen Receptor/SRC-1 Co-activator, AR (gene 367), sequence (P10275 whole entry, looked up, the tested form may be a part): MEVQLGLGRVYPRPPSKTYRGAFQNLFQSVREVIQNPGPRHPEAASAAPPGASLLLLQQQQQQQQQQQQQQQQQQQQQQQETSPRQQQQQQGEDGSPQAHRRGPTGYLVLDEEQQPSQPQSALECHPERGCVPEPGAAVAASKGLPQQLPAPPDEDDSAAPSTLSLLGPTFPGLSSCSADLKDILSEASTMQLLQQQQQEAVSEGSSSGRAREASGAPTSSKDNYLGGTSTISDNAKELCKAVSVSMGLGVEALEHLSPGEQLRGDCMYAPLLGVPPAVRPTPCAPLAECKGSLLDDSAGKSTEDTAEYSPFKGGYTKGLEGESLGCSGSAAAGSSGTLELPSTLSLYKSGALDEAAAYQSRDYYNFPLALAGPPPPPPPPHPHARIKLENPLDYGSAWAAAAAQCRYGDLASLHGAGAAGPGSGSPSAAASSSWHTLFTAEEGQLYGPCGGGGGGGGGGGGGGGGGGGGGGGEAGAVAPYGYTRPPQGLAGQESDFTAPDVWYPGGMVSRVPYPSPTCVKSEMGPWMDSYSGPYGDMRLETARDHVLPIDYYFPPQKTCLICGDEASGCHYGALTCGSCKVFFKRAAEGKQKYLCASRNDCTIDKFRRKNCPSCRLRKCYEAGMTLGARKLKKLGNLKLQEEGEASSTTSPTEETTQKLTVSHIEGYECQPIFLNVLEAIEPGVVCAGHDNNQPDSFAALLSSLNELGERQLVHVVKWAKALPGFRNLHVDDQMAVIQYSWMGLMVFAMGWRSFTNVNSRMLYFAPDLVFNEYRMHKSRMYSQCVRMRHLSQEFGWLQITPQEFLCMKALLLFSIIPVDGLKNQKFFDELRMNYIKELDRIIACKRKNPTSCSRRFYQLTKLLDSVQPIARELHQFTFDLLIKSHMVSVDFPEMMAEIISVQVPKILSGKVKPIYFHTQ
# Retinoic acid receptor alpha (Homo sapiens), sequence (P10276 whole entry, looked up): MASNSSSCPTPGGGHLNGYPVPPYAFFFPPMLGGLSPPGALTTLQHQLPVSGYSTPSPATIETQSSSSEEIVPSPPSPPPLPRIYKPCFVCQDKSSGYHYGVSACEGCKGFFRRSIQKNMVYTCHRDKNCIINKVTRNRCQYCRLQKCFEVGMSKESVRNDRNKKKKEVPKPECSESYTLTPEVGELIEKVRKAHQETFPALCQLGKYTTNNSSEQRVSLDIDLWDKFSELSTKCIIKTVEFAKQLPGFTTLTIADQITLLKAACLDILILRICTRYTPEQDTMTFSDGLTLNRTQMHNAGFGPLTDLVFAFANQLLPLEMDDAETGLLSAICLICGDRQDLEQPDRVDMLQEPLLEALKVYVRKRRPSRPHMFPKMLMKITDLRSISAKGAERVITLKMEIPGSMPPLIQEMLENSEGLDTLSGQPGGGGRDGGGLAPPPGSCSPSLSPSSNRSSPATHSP
smiles,measurement,setting,value
CN(C)C(=O)Nc1cccc(C(F)(F)F)c1,outcome,[1],inactive
CC[C@H](C)[C@H]1O[C@]2(C=C[C@@H]1C)C[C@@H]1C[C@@H](C/C=C(\C)[C@@H](O[C@H]3C[C@H](OC)[C@@H](O[C@H]4C[C@H](OC)[C@@H](NC)[C@H](C)O4)[C@H](C)O3)[C@@H](C)/C=C/C=C3\CO[C@@H]4[C@H](O)C(C)=C[C@@H](C(=O)O1)[C@]34O)O2,outcome,[2],inactive
same,outcome,[3],inactive
CC(=NC#N)N(C)Cc1ccc(Cl)nc1,outcome,[1],inactive
C[N+]1(C)CCCCC1,outcome,[4],inactive
same,outcome,[1],inactive
C=C(C)[C@H]1Cc2c(ccc3c2O[C@@H]2COc4cc(OC)c(OC)cc4[C@@H]2C3=O)O1,AC50,[4],0.088 µM (active)
same,AC50,[5],0.973 µM (active)
same,outcome,[3],inactive
COP(=O)(NC(C)=O)SC (stereo unspecified),outcome,[1],inactive
COP(=O)(OC)SCn1c(=O)oc2cc(Cl)cnc21,AC50,[4],57.8 µM (active)
same,outcome,[5],inactive
CCCSP(=O)(OCC)SCCC,outcome,[4],inactive
same,outcome,[3],inactive
O=C(O)c1cc(Oc2ccc(C(F)(F)F)cc2Cl)ccc1[N+](=O)[O-],outcome,[1],inactive
Cc1cc(C2CC2)nc(Nc2ccccc2)n1,outcome,[2],inactive
same,outcome,[6],inactive
same,AC50,[7],40 µM (active)
same,AC50,[1],50 µM (active)
same,outcome,[8],inactive
CCOC(=O)COc1cc(-c2nn(C)c(OC(F)F)c2Cl)c(F)cc1Cl,outcome,[4],inactive
same,outcome,[5],inactive
CC(Oc1cccc(Cl)c1)C(=O)O (stereo unspecified),outcome,[1],inactive
CC(COc1ccc(Oc2ccccc2)cc1)Oc1ccccn1 (stereo unspecified),outcome,[4],inactive
same,outcome,[5],inactive
same,outcome,[1],inactive
same,outcome,[3],inactive
COP(=O)(OC)OC(Br)C(Cl)(Cl)Br (stereo unspecified),outcome,[2],inactive
same,AC50,[4],32.5 µM (active)
same,outcome,[5],inactive
same,outcome,[7],inactive
